# Data taken from PubChem BioAssay AID686979 (National Center for Advancing Translational Sciences (NCATS), 2013).
# Among all 420,000 compounds or so, about 50,000 (12%) were called active. About 26% were inconclusive and are not listed. Calls come from the whole dose curve; as a rule, active = well fitted inhibition curve with a large enough effect; inconclusive = small, poorly fitted or top-dose-only effect; inactive = flat fitted curve, though single readings scatter. Shown is part of a subset that was picked to be rich in actives.
# Assay: qHTS for Inhibitors of human tyrosyl-DNA phosphodiesterase 1 (TDP1): qHTS in cells in presence of CPT; note: nearly all actives have a fitted effect of over 55% in size
# Conditions: chicken DT40 Tdp1-/-;hTDP1 cells + 20 nM CPT, ATP luminescence, 48 h; series mostly up to 46.2 µM; activity change, negative = growth inhibition: at the top concentration
# Summary of the method: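 Cell growth measured by CellTiter-Glo luminescence after a minimum 48 h, 37 C compound exposure with 20 nM CPT in Tdp1-knockout DT40 cells stably expressing hTDP1, seeded 400/well; qHTS titration format.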
# % is set by controls: 0 for no effect and ±100 for the full control effect; potency is the fitted concentration of half-maximal effect.
Compound,"activity change, negative = growth inhibition",Potency
CC(C)Oc1ccc(/C=N/NC(=O)c2nnn(-c3nonc3N)c2CN(C)C2CCCCC2)cc1,-4.96% (inactive),–
COc1cccc(-c2cnc(OC(C)(C)C)nc2OC(C)(C)C)c1,0.304% (inactive),–
COc1ccc(CSc2nnnn2-c2ccc(O)cc2)cc1F,-50.4% (inactive),–
Cc1cc(N)n(-c2ccc(S(=O)(=O)N3CCCC3)cc2[N+](=O)[O-])n1,-7.74% (inactive),–
COc1cc(N=Cc2c(O)c3ccccc3oc2=O)c(OC)cc1Cl,-28.4% (inactive),–
COC(=O)c1cn(CC(=O)NCc2cccs2)c2ccccc12,-11% (inactive),–
O=C(NCc1ccncc1)c1ccc(NS(=O)(=O)c2cccc([N+](=O)[O-])c2)cc1,-13% (inactive),–
CCOc1cc(NC(=O)Nc2ccccc2)c(OCC)cc1NC(=O)CC,1.31% (inactive),–
COc1ccc(C(=O)CSc2nnc(-c3ccco3)o2)cc1,-1.34% (inactive),–
O=C(NCCC1=CCCCC1)C1CCN(Cc2cnn(-c3ccccc3)c2-n2cccc2)CC1,–,23.1 µM (active)
C=CCn1c2ccccc2c2nnc(SC(CC)C(=O)Nc3nc(C)c(C(=O)OCC)s3)nc21 (stereo unspecified),–,11.6 µM (active)
O=C(CC[C@H]1O[C@@H](n2ccc(=O)[nH]c2=O)[C@H](O)[C@@H]1O)N[C@H](Cc1ccccc1)C(=O)NCc1ccco1,7.85% (inactive),–
Cc1ccc(NC(=O)COC(=O)CN2CCCCCC2=O)c(C)c1,-11.8% (inactive),–
c1ccc(C(=NNc2nc3ccccc3s2)c2ccccn2)cc1,–,0.164 µM (active)
COC(=O)[C@@H]1C[C@H](NC(=O)c2ccccc2C(F)(F)F)CN1Cc1cccc(O)c1,9.61% [at 9.04 µM] (inactive),–
O=C(N/N=C\c1ccc(Br)cc1)c1ccc(Cn2cccn2)o1,-10.9% (inactive),–
O=C(NC1Cc2ccccc2C1)c1cc(COc2cccc(C(F)(F)F)c2)on1,-25.4% (inactive),–
O=C(COc1ccc(Cl)cc1)Nc1ccc2oc(=O)ccc2c1,3.91% (inactive),–
CCc1ccc(S(=O)(=O)Nc2ccc(C)c(NS(C)(=O)=O)c2)cc1,-21.3% (inactive),–
COc1ccc(/C=N/Nc2nc3ccccc3o2)cc1OC,2.57% (inactive),–
CN1CCCCCC1C(=O)NCCN1Cc2ccccc2OC(c2ccsc2)C1 (stereo unspecified),11.9% [at 9.04 µM] (inactive),–
C[C@H]1CN([C@@H](C)CO)S(=O)(=O)c2ccc(Br)cc2O[C@H]1CN(C)C(=O)c1cnccn1,-9.71% (inactive),–

Compound,"activity change, negative = growth inhibition",Potency
CN(C(=O)c1cccc(NC(=O)Cc2ccc(NC(=O)C3CCCN(C(=O)C4CC4)C3)cc2)c1)C1CC1 (stereo unspecified),-11.9% (inactive),–
CC1CCC(NC(=O)C2c3ccccc3C(=O)N2Cc2ccc3c(c2)OCO3)CC1 (stereo unspecified),6.63% (inactive),–
CCOc1ccc(C(=O)Nc2cccc(SC)c2)cc1,–,6.51 µM (active)
Cc1noc(C)c1-c1cc(NCc2cccnc2)ncn1,-6.05% (inactive),–
CC(=O)NC(Cc1c[nH]c2ccccc12)C(=O)O (stereo unspecified),-3.87% (inactive),–
Nc1nonc1-c1nc2ccccc2n1Cc1ccc(F)cc1,–,16.4 µM (active)
COc1ccccc1C(=O)NC(=S)Nc1ccc(N2CCOCC2)cc1,-15.4% (inactive),–
Cc1nc2sccn2c(=O)c1S(=O)(=O)NCCc1ccccc1,0.103% (inactive),–
COCCN1C=C2C(=O)C(C)(OC(=O)C3CCCC3)C(=O)C=C2C=C1c1ccsc1 (stereo unspecified),-29.9% (inactive),–
CC1(Cc2ccccc2C#N)C(=O)Nc2ccc(-c3ccc4[nH]ccc4c3)cc21 (stereo unspecified),–,1.46 µM (active)
CSc1ncnc2c1ncn2CCCNCc1cccs1,5.05% (inactive),–
CCCCn1c(N)c(N(CC(C)C)C(=O)C2CSC3(C)CCC(=O)N23)c(=O)[nH]c1=O (stereo unspecified),-2.75% (inactive),–
CCCCCNC(=O)C1c2ccccc2Oc2ccccc21,-6.61% (inactive),–
CCCN(CCC)CCNC(=O)c1ccc2c(c1)NC(=O)C(CS(=O)(=O)Cc1cccc(Br)c1)N2 (stereo unspecified),-21.3% (inactive),–
COc1ccc(C(=O)n2nc(-c3ccc(C)cc3)nc2N)cc1OC,–,13 µM (active)
COc1ccccc1NC(=S)N1CCN(C(c2ccccc2)c2ccccc2)CC1,–,16.4 µM (active)
CC1(C(=O)NS(=O)(=O)c2cccc(OC(F)F)c2)CCN1C(=O)COc1ccc(Cl)cc1 (stereo unspecified),-18.8% (inactive),–
COC(C/C=C/C(=O)[C@@H](C)OCc1ccccc1)OC,–,18.4 µM (active)
CCC(=O)c1ccc(OCC(=O)Nc2ccc3nc(C)sc3c2)cc1,–,16.4 µM (active)
Cc1ccc(O)c(-c2cc(C(=O)Nc3c(C)n(C)n(-c4ccccc4)c3=O)[nH]n2)c1,4.26% (inactive),–
COC(=O)c1sc(C(F)(F)F)c(-c2ccccc2)c1S(=O)(=O)N(C)C,3.15% (inactive),–
C/C(=N\NC(=O)C(N)=O)c1ccc2c(c1)OCCO2,13.6% (inactive),–

Compound,"activity change, negative = growth inhibition",Potency
CCCn1c2ccccc2c2cnn(CC(=O)NCCCOC(C)C)c(=O)c21,–,23.1 µM (active)
CCc1ccc(CNC(=O)C2CCCN(c3nc4ccccc4o3)C2)cc1 (stereo unspecified),-19.6% (inactive),–
COc1ccc2c(CC(=O)N3CCc4cc(OC)c(OC)cc4C3)coc2c1,-2.85% (inactive),–
CC(=O)Nc1ccc(S(=O)(=O)N2CCN(CCCOc3cc(C)ccc3C)CC2)cc1,–,25.9 µM (active)
COC(=O)c1ccc2nc(-c3ccc(OC)c(OC)c3)c(Cc3ccccc3)n2c1,–,23.1 µM (active)
O=c1c(/C=N/O)coc2ccc(Cl)cc12,14.6% (inactive),–
O=C1CC(c2ccccc2)C(=O)N1c1cccc(O)c1 (stereo unspecified),-14.8% (inactive),–
Cc1cc(C)c(S(=O)(=O)c2ccc(F)cc2C)c(=O)[nH]1,-5.32% (inactive),–
O=C(CN1C(=O)NC2(CCCCC2)C1=O)N1CCN(C(=O)c2cccs2)CC1,9.19% (inactive),–
COCCN1CCn2c(nc3cc(NS(C)(=O)=O)ccc32)C1,-0.0281% (inactive),–
COc1ccc(S(=O)(=O)Nc2ccc3c(c2)OCO3)cc1Cl,-21.9% (inactive),–
CCOC(=O)[C@]12CCC=C1N(Cc1ccccc1)C(=O)[C@H](CC(=O)N1CCCC1)C2,-15.5% (inactive),–
CN(C(=O)COc1ccccc1)c1nnc(-c2ccncc2)s1,-6.56% (inactive),–
CCC(C)C1(C2CCCC2)NC(=O)NC1=O (stereo unspecified),-0.666% (inactive),–
Cc1ccc(N2C(=O)CN=C2Nc2nc(C)cc(C)n2)cc1,-2.45% (inactive),–
O=C1NCCn2nc3ccccc3c21,-1.79% (inactive),–
COc1ccccc1CN1CC(C(=O)NCCc2cn[nH]c2)CCC1=O (stereo unspecified),15.3% (inactive),–
CC(OC(=O)c1ccc(-n2cnnn2)cc1)C(=O)NCc1ccccc1 (stereo unspecified),2.67% (inactive),–
COc1ccc(C(C#N)Nc2ccc(C)cc2)cc1 (stereo unspecified),-0.292% (inactive),–
O=C(OC1CC2CC1[C@H]1CCCCN1C2=O)N1CCOCC1 (stereo partly specified),10.6% (inactive),–
O=C(c1ccc(C(F)(F)F)cc1)N1CCC(c2nc(-c3ccc(S(=O)(=O)N4CCCC4)cc3)no2)CC1,–,20.6 µM (active)
COc1ccc(S(=O)(=O)n2cnc3ccccc32)c(C)c1,–,18.4 µM (active)

Compound,"activity change, negative = growth inhibition",Potency
Cc1ccc(NC(=O)CCN2C(=O)c3ccccc3C2=O)cc1C,-4.36% (inactive),–
COC(C[C@@H]1O[C@@H]1C(=O)[C@@H](C)OCc1ccccc1)OC,-25.6% (inactive),–
CC(C)CC(COCc1ccc(Cl)cc1)N1CCN(C(=O)c2ccc(C(F)(F)F)cc2)CCC1=O (stereo unspecified),–,14.6 µM (active)
Cc1cccc(C(=O)NNC(=O)c2cccc([N+](=O)[O-])c2)c1,6.1% (inactive),–
CCCCSc1nc2ccccc2[nH]1,-15.7% (inactive),–
Cc1ccc(C(=O)N/C(=C\c2cccs2)C(=O)NCCc2ccccn2)cc1C,-4.71% (inactive),–
COc1cc(C(=O)N2CCN(C(=O)COc3cccc(C)c3)CC2)cc(OC)c1OC,10.3% (inactive),–
S=c1[nH]nc2c3c4c(sc3ncn12)CCCC4,-7.17% (inactive),–
CC(=O)Nc1nc(N(C)C)nc(N(C)C)n1,2.3% (inactive),–
Cc1ccc(N(CC(=O)NC2CCCCC2)C(=O)CCCC(=O)Nc2ccccn2)c(C)c1,-6.89% (inactive),–
COc1ccccc1-c1cc(C(=O)N2CCCCC2)no1,-28.7% (inactive),–
O=C(O)CC12CC3CC(C1)CC(n1ncc(NCc4ccc(F)cc4)c(Cl)c1=O)(C3)C2,2.86% (inactive),–
CCOC(=O)C1CCN(c2ncnc3c2oc2ccc(Br)cc23)CC1,-22.5% (inactive),–
S=C(NCCc1ccccc1)N1CCn2cccc2C1c1ccncc1 (stereo unspecified),–,18.4 µM (active)
COc1ccc(S(=O)(=O)N2CCOCC2)cc1NC(=O)CSc1ncnc2ccccc12,0.923% (inactive),–
CCCNC(=O)c1cc(C2CCCN(C(=O)c3ccc4c(c3)CCO4)C2)on1 (stereo unspecified),5.21% (inactive),–
CN(C)c1ccc(/C=c2\[nH]c(=O)/c(=C/c3ccc(N(C)C)cc3)[nH]c2=O)cc1,-29.3% (inactive),–
CCOc1ccccc1NC(=O)CCc1nnc2ccc(NCc3ccco3)nn12,-5.44% (inactive),–
COC(=O)Cc1c(O)ccn(Cc2cccc(C(F)(F)F)c2)c1=O,19.8% (inactive),–
O=C(CCN1C(=O)c2ccccc2C1=O)C1=NN[C@@H]2C(=O)N(c3ccc(F)cc3)C(=O)[C@H]12,-3.2% (inactive),–
CCN(CC(=O)NCC(=O)Nc1cccc(C)c1C)Cc1ccccc1,-19.9% (inactive),–
OC(COc1ccc2ccccc2c1)Cn1cncn1 (stereo unspecified),4.84% (inactive),–

Compound,"activity change, negative = growth inhibition",Potency
O=C1c2ccccc2C(=O)N1CCOc1ccc(F)cc1,12.8% (inactive),–
CCCNC(=O)C1(C)CCN(C(=O)c2ccccc2OC(F)(F)F)C1 (stereo unspecified),-16.5% (inactive),–
CCc1nnc(NC(=O)CSc2nc3ccccc3c(=O)n2CCCOC)s1,-8.33% (inactive),–
Cc1ccc(S(=O)(=O)c2cc3c(=O)n4cccc(C)c4nc3n(CCc3ccccc3)c2=N)cc1C,0.286% (inactive),–
CSc1cccc(NC(=O)CSc2ccccc2)c1,-0.186% (inactive),–
COc1ccc(C(=O)NCc2ccccc2C)cc1S(=O)(=O)NC1CCCC1,-4.79% (inactive),–
Cn1nnnc1SCC(=O)Nc1nc2ccccc2s1,8.1% (inactive),–
C=CCc1ccc(OCC(O)CN2CCN(Cc3ccccc3)CC2)c(OC)c1 (stereo unspecified),-24.3% (inactive),–
COc1cc(/C=N/NC(=O)Cc2ccccc2)cc(OC)c1OC,2.59% (inactive),–
COc1ccc(C2=NN(C(=O)CCC(=O)O)C(c3cccs3)C2)cc1OC (stereo unspecified),16% (inactive),–
CCOC(=O)c1ccc(NC(=O)CC2C(=O)N(c3cccc(OC)c3)C(=O)N2C2CCCCC2)cc1 (stereo unspecified),–,20.6 µM (active)
C[C@H](CO)N1C[C@H](C)[C@H](CN(C)CC2CC2)Oc2ccc(NC(=O)CCN3CCOCC3)cc2C1=O,9.49% (inactive),–
CCOc1ccc(CCNC(=O)Cn2nc(CC)n3c(cc4sc(CC)cc43)c2=O)cc1OCC,–,16.4 µM (active)
Cc1nn(-c2ccccc2)c(C)c1/C=C/C(=O)OC(C)C(N)=O (stereo unspecified),0.211% (inactive),–
CN(Cc1ccc(F)cc1)C(=O)COc1ccc2ccccc2c1,21.9% (inactive),–
COc1ccc(S(=O)(=O)NCC(c2ccc(N(C)C)cc2)N2CCCC2)cc1 (stereo unspecified),-7.81% (inactive),–
O=C(O)c1ccc2c(c1)C(=O)N(c1ccc(/C=C/C(=O)c3ccccc3)cc1)C2=O,11.4% (inactive),–
C[C@H](CO)N1C[C@H](C)[C@@H](CN(C)Cc2ccc3c(c2)OCO3)OCc2cnnn2CCCC1=O,9% (inactive),–
